Test [1] can be described thus: optical density shifts of acrAB sulA E. coli – strain DRC41, OD650, 48 h, E. coli filamentation inducer project, primary screen (AID 1152).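 Note: E. coli MC1000 strain DRC41 lacking acrAB efflux pump and sulA.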 The settings on record: higher = more signal, called active from +8 up or from −8 down.
Test [2] is described as follows: probe aLefty1 binding on compound microarray – biochemical, small-molecule microarray, 635/667 nm fluorescence, primary screen (AID 1153).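 Note: score merges spot fluorescence with signal-to-noise ratio from the scanned slide images.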 The settings on record: higher = more signal.
A short description of test [3]: plasmodial surface anion channel blockers, osmotic lysis – cell-based, P. falciparum Indochina, OD700, 1 h, primary screen (AID 1154). The settings on record: P. falciparum Indochina infected RBC osmotic lysis, higher = more signal, called active from +8 up or from −8 down.
Test [4] is described as follows: plasmodial surface anion channel blockers, osmotic lysis – cell-based, P. falciparum Indochina, OD700, 2 h, primary screen (AID 1155).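 Note: lysis reports solute entry through the parasite surface anion channel PSAC.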 The settings on record: P. falciparum Indochina infected erythrocytes, higher = more signal, called active from +8 up or from −8 down.
The nature of test [5]: changes in parasitized red cell lysis, either direction – P. falciparum Indochina, OD700, 3 h, PSAC antagonist project, primary screen (AID 1156). The settings on record: P. falciparum-infected erythrocytes, osmotic lysis, higher = more signal, called active from +8 up or from −8 down.
Test [6] in a line: plasmodial surface anion channel blockers, osmotic lysis – cell-based, P. falciparum Indochina, OD700, 18 h, primary screen (AID 1157). The settings on record: P. falciparum Indochina infected erythrocytes, osmotic lysis OD700, 18 h; higher = more signal, called active from +8 up or from −8 down.
Test [7] can be described thus: S6 kinase pathway phospho-S6 level changes – cell-based, A549, cytoblot, luminescence, serum-stimulated, primary screen (AID 1158).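 Note: serum-stimulated A549 lung adenocarcinoma cells; signal is phosphorylated S6 detected by cytoblot immunostaining with HRP secondary.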 The settings on record: 5 h, higher = more signal.
Test [8] has as its target NADPH oxidase 2 (Homo sapiens) (UniProt P04839). Description: compounds shifting NOX2 Amplex Red fluorescence – cell-based, HEK293-NOX2, PMA-stimulated, NOX inhibitor project, primary screen (AID 1159). Note: test concentration not given here. The settings on record: 45 min, higher = more signal, called active from +8 up or from −8 down.
Test [9] deals with NADPH oxidase 4 (Homo sapiens) (UniProt Q9NPH5). Description: compounds shifting NOX4 Amplex Red fluorescence – cell-based, HEK293-NOX4, tetracycline-induced, NOX inhibitor project, primary screen (AID 1160). The settings on record: HEK293-NOX4, Amplex Red H2O2 fluorescence, 45 min; higher = more signal, called active from +8 up or from −8 down.
Sequence of NADPH oxidase 4 (Homo sapiens) (Q9NPH5 whole entry, looked up): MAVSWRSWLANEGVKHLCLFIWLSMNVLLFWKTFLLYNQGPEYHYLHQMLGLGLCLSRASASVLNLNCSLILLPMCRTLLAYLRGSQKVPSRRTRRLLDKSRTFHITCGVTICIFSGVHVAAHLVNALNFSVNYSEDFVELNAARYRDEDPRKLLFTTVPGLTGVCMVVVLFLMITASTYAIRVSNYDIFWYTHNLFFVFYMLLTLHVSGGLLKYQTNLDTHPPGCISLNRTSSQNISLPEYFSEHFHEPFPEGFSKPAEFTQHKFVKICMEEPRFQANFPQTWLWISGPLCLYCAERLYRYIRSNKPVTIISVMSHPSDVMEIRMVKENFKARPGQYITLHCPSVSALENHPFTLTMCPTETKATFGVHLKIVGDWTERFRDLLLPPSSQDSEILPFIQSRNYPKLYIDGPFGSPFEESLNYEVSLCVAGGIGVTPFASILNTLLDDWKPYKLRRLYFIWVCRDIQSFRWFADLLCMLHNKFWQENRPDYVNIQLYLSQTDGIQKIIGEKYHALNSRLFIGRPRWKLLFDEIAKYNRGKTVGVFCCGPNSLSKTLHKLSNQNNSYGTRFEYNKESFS
The target in test [10] is NADPH oxidase 5 (Homo sapiens) (UniProt Q96PH1). The test is described as follows: compounds shifting NOX5 Amplex Red fluorescence – cell-based, HEK293-NOX5, NOX inhibitor project, primary screen (AID 1161). The settings on record: HEK293-NOX5, ionomycin, 45 min, higher = more signal.
Sequence of NADPH oxidase 5 (Homo sapiens) (Q96PH1 whole entry, looked up): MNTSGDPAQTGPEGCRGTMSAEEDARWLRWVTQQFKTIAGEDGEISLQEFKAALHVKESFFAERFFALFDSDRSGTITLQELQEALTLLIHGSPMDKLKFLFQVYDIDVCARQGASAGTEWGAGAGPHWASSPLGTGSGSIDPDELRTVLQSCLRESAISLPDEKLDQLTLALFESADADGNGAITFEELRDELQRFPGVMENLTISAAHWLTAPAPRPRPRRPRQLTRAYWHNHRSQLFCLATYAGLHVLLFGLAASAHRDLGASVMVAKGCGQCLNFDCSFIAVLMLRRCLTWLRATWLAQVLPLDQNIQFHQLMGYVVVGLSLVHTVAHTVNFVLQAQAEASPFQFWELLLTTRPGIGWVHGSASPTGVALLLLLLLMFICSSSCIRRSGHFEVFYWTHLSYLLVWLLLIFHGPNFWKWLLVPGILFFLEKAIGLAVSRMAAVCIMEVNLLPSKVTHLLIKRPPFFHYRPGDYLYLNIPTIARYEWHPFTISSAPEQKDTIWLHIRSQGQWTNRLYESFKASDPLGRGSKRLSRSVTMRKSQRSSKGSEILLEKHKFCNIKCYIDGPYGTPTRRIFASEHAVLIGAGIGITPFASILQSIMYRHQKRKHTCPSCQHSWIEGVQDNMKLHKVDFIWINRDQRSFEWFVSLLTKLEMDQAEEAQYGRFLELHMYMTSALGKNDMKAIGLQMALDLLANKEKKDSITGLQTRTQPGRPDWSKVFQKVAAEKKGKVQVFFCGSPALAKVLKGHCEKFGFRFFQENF
Test [11] is described as follows: compound effects on lung adenocarcinoma cell viability – A549, calcein-AM fluorescence, 48 h, basal, profiling panel (AID 1162). Note: test concentration not given here. The settings on record: higher = more signal.
The nature of test [12]: compound effects on differentiated 3T3-L1 adipocyte viability – cell-based, 3T3-L1 adipocytes, calcein-AM fluorescence, 48 h, basal, profiling panel (AID 1163). Note: test concentration not given here. The settings on record: 3T3-L1 adipocytes viability, higher = more signal.
The nature of test [13]: compound effects on hepatocellular carcinoma cell viability – HepG2, calcein-AM fluorescence, 48 h, basal, profiling panel (AID 1164). Note: test concentration not given here. The settings on record: higher = more signal.
Test [14] in a line: compound effects on multiple myeloma cell viability – MM1S, calcein-AM fluorescence, 48 h, basal, profiling panel (AID 1165).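 Note: viability of MM1S multiple myeloma cells under basal unstimulated conditions; test concentration not given here.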 The settings on record: higher = more signal.
Test [15] is described as follows: calcein-AM signal in unstimulated myeloma cells – cell-based, calcein-AM fluorescence, 48 h, PK04 Diversity Set, profiling panel (AID 1166).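 Note: cells grown under basal conditions without added stimulus; test concentration not given here.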 The settings on record: RPMI8226 myeloma viability, higher = more signal.
The nature of test [16]: JC-1 mitochondrial signal, unstimulated HepG2 cells – cell-based, JC-1 fluorescence, 24 h, 100 nL compound, profiling panel (AID 1167). Note: test concentration not given here. The settings on record: HepG2 mitochondrial potential, higher = more signal.
Test [17] is described as follows: JC-1 mitochondrial signal, unstimulated adipocytes – cell-based, JC-1 fluorescence, 3T3-L1 adipocytes, 24 h, 100 nL compound, profiling panel (AID 1168). Note: test concentration not given here. The settings on record: JC-1 mitochondrial fluorescence, higher = more signal, called active from +8 up or from −8 down.
Test [18] can be described thus: JC-1 mitochondrial signal, unstimulated myeloma cells – cell-based, JC-1 fluorescence, RPMI8226, 24 h, 100 nL compound, profiling panel (AID 1169). Note: test concentration not given here. The settings on record: JC-1 mitochondrial potential fluorescence, higher = more signal.
Test [19] can be described thus: JC-1 mitochondrial signal, unstimulated MM1S myeloma – cell-based, JC-1 fluorescence, 24 h, 100 nL compound, profiling panel (AID 1170). Note: test concentration not given here. The settings on record: MM1S mitochondrial potential, higher = more signal.
Test [20] can be described thus: resazurin metabolic signal in A549 cells – cell-based, resazurin fluorescence, 24 h, PK04 Diversity Set, profiling panel (AID 1171). Note: test concentration not given here. The settings on record: A549 viability, higher = more signal, called active from +8 up or from −8 down. (Resazurin is reduced to fluorescent resorufin, in cell work by metabolically active cells.)

The source made the active and inactive calls.

Sequence of NADPH oxidase 2 (Homo sapiens) (P04839 whole entry, looked up): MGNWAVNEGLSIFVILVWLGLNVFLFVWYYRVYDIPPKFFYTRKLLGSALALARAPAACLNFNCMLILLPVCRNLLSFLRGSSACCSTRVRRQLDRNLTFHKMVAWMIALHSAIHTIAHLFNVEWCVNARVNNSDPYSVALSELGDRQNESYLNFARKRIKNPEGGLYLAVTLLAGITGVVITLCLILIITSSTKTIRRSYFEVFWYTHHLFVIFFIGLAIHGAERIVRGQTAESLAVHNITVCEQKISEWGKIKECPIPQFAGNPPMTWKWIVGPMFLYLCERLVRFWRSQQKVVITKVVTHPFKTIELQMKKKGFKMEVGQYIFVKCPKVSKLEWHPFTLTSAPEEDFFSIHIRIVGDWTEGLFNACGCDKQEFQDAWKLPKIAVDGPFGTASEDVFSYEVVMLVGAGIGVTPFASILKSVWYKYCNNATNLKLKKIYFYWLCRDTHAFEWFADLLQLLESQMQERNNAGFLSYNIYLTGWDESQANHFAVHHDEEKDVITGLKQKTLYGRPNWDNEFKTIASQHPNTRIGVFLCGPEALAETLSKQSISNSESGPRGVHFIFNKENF

For the compound `COc1cc([C@@H]2N[C@H](C(=O)O)Cc3c2[nH]c2ccccc32)cc(OC)c1OC`, the z-score is 0.441 (inactive) in [1]; 0.604 (inactive) in test [3]; 0.321 (inactive) in [4]; 0.665 (inactive) in [5]; 0.198 (inactive) in [6]; 0.172 in test [7]. Besides, the z-score in [8] was 2.14 (inactive); in [9], -0.0815 (inactive); in test [10], -1.1; in [11], 0.937; in test [12] it was 1.05; in [13], -0.793. Moreover, the z-score in test [14] was -0.0434; in [15], 0.407; in [16], -0.737; in [17] it was -0.135 (inactive); in [18], -0.663; in test [19], 0.639. For the same compound, in test [20], the z-score is 0.455 (inactive). Moreover, the composite z-score in test [2] is -0.324.
Regarding `COc1cc(Cc2cc3c(c(CCc4ccccc4)n2)[Si](C(C)C)(C(C)C)OC3)cc(OC)c1OC`, the z-score in test [1] is -0.655 (inactive); in [3], 2.06 (inactive); in [4], 0.481 (inactive); in test [5], -0.411 (inactive); in test [6], -0.232 (inactive); in test [7], -0.475. The z-score in test [8] is -0.195 (inactive); in test [9], -0.231 (inactive); in test [10] it was -2.59; in test [11], 0.557; in [12], -1.22; in test [13] it was -0.202. For the same compound, the z-score in test [14] is -2.17; in test [15], -4.13; in test [16], 0.756; in test [17] it was -0.411 (inactive); in test [18], -0.799; in test [19] it was -0.234. In addition, the z-score in [20] is 2.12 (inactive). The same compound yielded a composite z-score in [2] of -0.0501.
As to `O=C(NCC(F)(F)F)[C@@H]1c2ccccc2C(=O)N(Cc2ccccc2Cl)[C@H]1c1ccc(CO)cc1`, the z-score in test [1] is 0.774 (inactive); in [3], 1.88 (inactive); in [4], 0.839 (inactive); in test [5], 0.62 (inactive); in test [6], 0.157 (inactive); in test [7], -0.217. Besides, the z-score is -0.138 (inactive) in [8]; 0.22 (inactive) in test [9]; -0.0659 in [10]; 1.25 in [11]; -0.0448 in test [12]; 0.343 in test [13]. In addition, the z-score in [14] is 0.189; in [15], -0.317; in test [16], 1.48; in [17] it was -0.198 (inactive); in test [18], -0.65; in test [19], 0.499. The z-score in test [20] is 1.26 (inactive). Moreover, the composite z-score in [2] is -0.27.
In the case of `CO[C@H]1COC(=O)[C@H](CCSC)NC(=O)CC=C[C@@H](C)COC(=O)[C@@H](OCc2ccccc2)C=C[C@@H]1C`, the z-score is -0.332 (inactive) in test [1]; -0.349 (inactive) in test [3]; 0.238 (inactive) in test [4]; 0.04 (inactive) in [5]; -0.236 (inactive) in [6]; 0.182 in test [7]. The z-score in test [8] was 1.65 (inactive); in test [9], -1.43 (inactive); in test [10], 0.00807; in [11], 0.349; in test [12], 0.507; in [13], 0.0042. For the same compound, the z-score in test [14] was 0.199; in test [15] it was -0.358; in [16] it was 0.842; in test [17], 1.23 (inactive); in test [18], 0.365; in test [19] it was 1.34. Further, in test [20], the z-score is 0.613 (inactive). In addition, the composite z-score in test [2] was -0.109.
Take `CCCC=C(CCC)[C@@H](NS(=O)(=O)c1cccc(C(F)(F)F)c1)c1ccc(C(=O)OC)cc1`: the z-score in test [1] was -0.77 (inactive); in test [3], -0.82 (inactive); in test [4], -0.868 (inactive); in test [5], -0.723 (inactive); in [6] it was -1.41 (inactive); in test [7], 0.213. Further, the z-score in test [8] was 0.139 (inactive); in [9] it was 0.449 (inactive); in [10], 1.87; in test [11], -0.336; in test [12], -0.0748; in test [13] it was -1.07. Besides, the z-score in test [14] was -0.008; in test [15] it was -0.341; in test [16], -1.25; in test [17], -0.413 (inactive); in [18], 0.0542; in test [19], -1.04. Besides, in [20], the z-score was 0.206 (inactive). Besides, the composite z-score in [2] was determined as 1.6.
For `O=C1C2C=CC(C(O)C(c3ccccc3)c3ccccc3)N(Nc3ccc([N+](=O)[O-])cc3)C2C(=O)N1c1ccccc1` (stereo not given), the z-score in test [1] was -0.344 (inactive); in [3] it was 5.98 (inactive); in test [4], 1.73 (inactive); in test [5] it was -0.186 (inactive); in test [6], 1.29 (inactive); in test [7], -0.606. In addition, the z-score in [8] is 0.128 (inactive); in test [9], -1.06 (inactive); in test [10], -0.097; in [11], -0.727; in test [12], -0.97; in test [13], 0.585. For the same compound, the z-score was -0.224 in [14]; -0.986 in test [15]; 0.581 in test [16]; -0.735 (inactive) in [17]; 0.213 in [18]; -1.44 in [19]. In addition, the z-score in [20] was 0.452 (inactive). In test [2], this compound showed a composite z-score of 0.442.
For the compound `COC(=O)[C@@]1(Cc2ccccc2N=[N+]=[N-])N=C(c2ccc(OCCCO)cc2)O[C@H]1c1ccccc1CN=[N+]=[N-]`, the z-score in test [1] was 0.383 (inactive); in [3], 22.3 (active); in [4], 8.71 (active); in test [5], 0.12 (inactive); in test [6] it was 3.46 (inactive); in test [7], 0.575. Further, the z-score in [8] is -1.84 (inactive); in [9], 0.483 (inactive); in test [10], -0.961; in test [11], -2.82; in test [12], 0.128; in test [13] it was -5.51. Also, the z-score is -3.55 in test [14]; -3.96 in test [15]; -1.98 in test [16]; 1.69 (inactive) in [17]; -0.822 in [18]; -2.91 in test [19]. In test [20], the z-score is -3.26 (inactive). The compound further registered a composite z-score in [2] of 0.191.
As to `C[C@@H]1NC(=O)[C@H](Cc2ccccc2)NC(=O)[C@@]23C(=O)N[C@@H](Cc4ccccc4)C2[C@H](C)[C@@]2(C)O[C@H]2C3/C=C/C/C=C\CNC1=O` (stereo not given in full), the z-score in test [1] was -1.13 (inactive); in [3], 1.87 (inactive); in test [4] it was 0.316 (inactive); in test [5] it was 0.134 (inactive); in test [6], -0.0643 (inactive); in [7], -0.248. Further, the z-score was 0.832 (inactive) in test [8]; -0.951 (inactive) in test [9]; 0.906 in [10]; -0.0598 in [11]; 0.523 in [12]; -0.706 in test [13]. The z-score in test [14] is 0.0254; in test [15], -1.65; in test [16], -0.971; in test [17] it was -0.206 (inactive); in test [18] it was 0.814; in test [19], 0.546. For the same compound, the z-score in test [20] was -0.207 (inactive). Moreover, the composite z-score in test [2] was -0.169.
`C[C@@H]1CC[C@H]2C(=O)N3[C@@H](CC[C@@H](C)[C@@H]3c3cccc(N4CCOCC4)c3)C(=O)N2[C@H]1c1cccc(Br)c1`: the z-score in [1] was 0.801 (inactive); in [3], 8.99 (active); in test [4], 1.51 (inactive); in [5], 0.826 (inactive); in test [6], 0.71 (inactive); in test [7] it was -0.246. For the same compound, the z-score in test [8] was 0.693 (inactive); in test [9] it was 0.815 (inactive); in [10], 0.717; in [11], 1.56; in test [12], 1.4; in test [13], 0.273. Moreover, the z-score in test [14] was -0.775; in test [15], -1.3; in [16], 3.04; in [17], 0.37 (inactive); in [18], -0.779; in [19], 0.521. The z-score in test [20] is 1.36 (inactive). The composite z-score in test [2] is -0.0061.

Source of the values: PubChem BioAssay.
